Results: the supplement of paper PMC11417369
± gives the standard deviation of the averaged measurements. In all, about 25,000 sequences were measured (“ln(normalized median fluorescence intensity)”: median about 7.9, highest 2% from about 11 on). Only a selection was taken, and the highest values are over-represented in it overall.

What follows are sequences tested on PfAP2-I AP2 domain 3 (GST-tagged) (assay: gcPBM binding intensity (ln(normalized median fluorescence intensity)); higher = stronger DNA binding).
Procedure, shortened: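 After 1 h on an Agilent 4 × 180k array of primer-extended double-stranded 36-bp intergenic genomic probes and negative controls, bound GST-tagged P. falciparum DNA-binding domains were detected with Alexa488 anti-GST antibody and scanned at 488 nm. The domains had been expressed in E. coli, and binding took place in 1× PBS with 1% milk, 0.2 mg/ml BSA, 0.5% salmon testes DNA and 0.03% Triton X-100. Binding intensity is the highest Masliner-normalised natural-log median intensity across replicate spots of either probe orientation.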

Sequence | gcPBM binding intensity (ln)
ATTCAAAAGGTTTAATGTACGTGATGTTTCACAAAT [XGTACX_site784] | 7.74 ± 0.5
TATTATTATTGTTGATGTACATTTAATATAATATAT [XGTACX_site4482] | 7.7 ± 0.38
ATAAATCAAATGCACACACACAAAAAAAAAAAAAAA [CACACA_site6221] | 9.31 ± 0.16
TTTTCCATAAGAATTACACACAGAAAGGATAAGTAT [CACACA_site105] | 8.04 ± 0.73
TATATGTTTTATAGTACACACATAAATGGACATACT [CACACA_site2191] | 7.83 ± 0.33
GGAAATAATATTATTACACACCAAAATGTATAAAAA [CACACA_site4036] | 8.36 ± 0.85
TTTTTTTTTTTTTTTTTTTTTTTTGGGTCCCATACA [CACACA_negctrl_site913] | 8.1 ± 0.63
TGTTTTATTTTATTAGTGCATTTTTATTTATAATAG [GTGCAC_site9453] | 9.77 ± 0.2
GGGAAAATAAATAAAGTGCAGATATTAAAAGTTGTA | 8.85 ± 0.31
TAATATAATATATGCACACAAATATGTATATATGTG [CACACA_site2134] | 8.895 ± 0.049
CTATGCATTTATAGTGCATGTAAAATATAAGATAAT [TGCATGCA_site71] | 9.86 ± 0.085
AAAAGAAAATATATGTGTACTAAAATATATATATAT [XGTACX_site3817] | 9.455 ± 0.021
TAAATATATATATAAGTGCATTATATATATATATAA | 11.2 ± 0.57
ATGAAACACTCCATAGTGCAAAATATATATTATATT | 10.27 ± 0.057
ACAAATTGTTAAAGGTGTACAATACATATATAAGAA [XGTACX_site4906] | 8.46 ± 0.56
AGATAAGATATATACACACACATAAATACGTACAAA [CACACA_site6639] | 8.35 ± 0.16
ATTATAAAAGAATTTTTTTTTATTTCATTAAAATAT [CACACA_negctrl_site1137] | 7.09 ± 0.47
ATTTTTTTACTGTAACCATATTTTTCCCTTTTATTC [CACACA_negctrl_site1143] | 7.95 ± 0.79
AAAAATGTATGTATGGTGCAGTATTCATATCATTTT [GTGCAC_site9458] | 10.93 ± 0.057
TTTTTAATATATTAGGTGCACAATAATACACTTTAT | 11.51 ± 0.064

Sequence | gcPBM binding intensity (ln)
TGAAATAACCCATGTGCATGCACTTCAATAACTGAA [TGCATGCA_site1041] | 9.54 ± 0.47
TTTGTTATATTTAATACACACATATTATAAACACAT [CACACA_site7703] | 8.07 ± 0.34
AAACAAAGGGAACATGTGCACTTACAAAAAAAAAGA | 9.78 ± 0.28
TAAATATATATCATCACACACACATACATAAATATA [CACACA_site183] | 7.72 ± 0.47
TATGTTTTTGAATGAGTGCATTAAAATAAAACATTT | 11.3 ± 0.61
TATATGTGATAACACGCACACAAATGTATATAATTT [CACACA_site2593] | 8.1 ± 0.28
ATATAAAATATGAGTAGTACATATTTTCTCATCTTA [XGTACX_site8595] | 7.55 ± 0.38
AGAATAATAAAATGGGTGCAATAGTTTTTTTTTTTT [GTGCAC_site9823] | 11.2 ± 0.44
CATTTATATAAAAGAACACACATATAAAATATTATT [CACACA_site3601] | 7.66 ± 0.52
TATTGTATATAATAAACACACAATATTAAAAATATA [CACACA_site1057] | 7.4 ± 0.52
ATATGCATAAAAAGAGGTACACATAAAATATATATA [XGTACX_site5864] | 8.19 ± 0.64
GACAATTATATGTAGGTGCATATACAAATTTTTTAA | 10.4 ± 0.57
AAAAAAAAAGAAAAATGTACATACATAAATATATAT [XGTACX_site5664] | 7.77 ± 0.68
GTGCTAAAAGTATATGCACACACATATATATGCACA [CACACA_site8472] | 10.9 ± 0.55
ATACAAGAATTAAACACACACAAAATATAAATTCTT [CACACA_site3005] | 7.85 ± 0.71
AAATTACCCATCCATACACACATATTTTTTTTAATT [CACACA_site2189] | 7.96 ± 0.64
CATATAAGAATCTTCTGTACTTATAAGAAAAGACAT [XGTACX_site8135] | 7.89 ± 0.48
TAAAAATAAAGAAAATGTACATAAATAAAAATAAAG [XGTACX_site2279] | 8.14 ± 0.69
TAAATTATATTATGCACACTTAAAAATATATTTAAC [CACACA_site3512] | 10.4 ± 0.49
TGAATAAATAAACACACACACATATATATATCTGTA [CACACA_site4184] | 7.59 ± 0.4

Sequence | gcPBM binding intensity (ln)
TGTAAAATATAAAAAGTGCATTTCTTTTAATATGAT | 9.96 ± 0.19
TGAAGGATATATTCCGTGCACATATAAATATATACA | 11.035 ± 0.007
ATAATAAAAAAAAATGCACACATATATATATATATA [CACACA_site8766] | 9.59 ± 0.47
TTTTATTAAAACCACGCATGCAGAGGAAACGGTGAG [TGCATGCA_site1029] | 8.45 ± 0.64
TAATATATATATATGGTGCATTTAATTTATATATAA | 11.2 ± 0.74
TTTCTTTTTAAATAGGTGCATATTTTTATAAATATA | 9.95 ± 0.42
AAAAAGGTTAAGGTAGTGCATAATAAAGAATATTAA | 11 ± 0.45
TTTTTAACGTATAAGGTGCACTGTATATGGTACTCA | 11 ± 0.33
GTTATATTTAAAATAGTGCAATAAAAATAATAATAT | 11.4 ± 0.67
GTGTTAAATTTTTGAACATGCAAGTTTTATTATTGA [TGCATGCA_site478] | 7.58 ± 0.56
ATGAAACAGTAACATTGTACTTTTACAAAAAAATAA [XGTACX_site806] | 7.7 ± 0.33
GTTTATGTATTATTATGTACGTATCATAATATATAT [XGTACX_site2385] | 8.28 ± 0.38
TTAATATTAATATATTGTACATATATGCACATATTT [XGTACX_site6569] | 9.1 ± 0.18
TATGATTAATTACCACAATTGACAAAAAAAAAAAAA [CACACA_negctrl_site336] | 8.13 ± 0.87
ACACCTATAAATTAAGTGCATTTTTTTTGATGTTAT | 9.45 ± 0.46
TAATTAAAAAATAAAAAAAAAAAAAATTAAAACAAA [CACACA_negctrl_site500] | 7.2 ± 0.58
TTATATATATATATATATATATATATATATATAAAT [GTGCAC_negctrl_site126] | 8.41 ± 0.23
TAATAATTTTATAAAGTGCATAAAAATAAAAATTTT | 10.6 ± 0.36
ATTTTCTTTCTATGCACACGCACGTATTTGCACCCA [CACACA_site3350] | 11.5 ± 0.39
GTATTTATAATACGGCGTACATAAAAAAAAAAAAAA [XGTACX_site3705] | 8.14 ± 0.45
